The assay relates to VDR:RXRa (NR concentration 270 nM, RXRa partner concentration 90 nM). The assay is described as follows: PBM binding z-score (relative to random genomic background probes); higher = stronger binding; sequences stand for … in GC…GCGATTGACAGCGTAGAATGAAGG
On the procedure:
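Protein-binding microarray (Agilent 4x180K custom design, double-stranded 60-nt probes: 5' GC cap, 34-nt variable region, 24-nt constant primer region; full probe sequence given). Purified or IVT nuclear receptor:RXRα heterodimers (3:1 NR:RXRα, mostly 270:90 nM) or homodimers were incubated for 1 h in PBS with 2% milk and no ligand, then detected with Alexa488 antibodies. Fluorescence from o1-orientation probes (~5 replicates averaged) was converted to z-scores against 500 random hg19 background probes. Variable regions are seed direct-repeat (DR0–DR5) sites, all their single-nucleotide variants and half-site ablations.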
Sequence CCCCGGAGGACAGAAGGTCAGAGCTGTCCGCTTT had a PBM binding z-score of 0.723. In the case of CCCAGTAGGTTACGAGGGGGCATTCAGTGCGAAT it was 5.29. In the case of AGTCAAAGTTCAGCACGAGGTAACGTAAAGCACG it was 3.25; in that of CTAACTAGGTCACCGGAAGGTCAAAGTCCGCATG, 6.08; in that of CGTCCAAGGTCAATGCGAGGTCAGTGAAAGCATT, 6.22. On to TAGCCTAGGTCATTGGACCAGTATAGTACGCATC, for which the PBM binding z-score was determined as 2.08. In the case of CGAACTAGGTCAAAGGACAGCGAAAGGCGACGTA it was 1.47; in that of GATCCAGGGTCAGCTAGAGGCCAGAGTATGGAAA, 3.16; in that of CCTAGTTGGTCAAGGTAACACACGCTATAGGTAC, 0.707. In the case of CCTACTGGGCCATTCAGAGGTTATTGATCATATG it was 0.462; in that of AGTCAAAGTTCATCTAGGTAACGAAAGATATGCT, 4.81; in that of CGAACTAGGTCACCAGGACCGTGAAGAGGTTGGA, 2.4.

Take ATATGTAGGATATCGGGTCATTCAGTTTGCGCAT: the PBM binding z-score was found to be 4.94. In the case of TCGAGTAGGTTACGGGAGCATTCAGGGATGAAGA it was 0.0873; in that of TAGCCTAGGTCATTGTGCCAGTATAGTACGCATC, 2.33; in that of CCTACTGGGCCAAGGTCATAGATCAGTCAAAGCA, 2.87.

ATATGTATGTTAGGGTCATTCAGAAAGTAGGGAA: the PBM binding z-score amounted to 4.38. In the case of TCAAGTAGGTTACGGGGGCATTCAGGGATGAAGA it was 4.11; in that of ATCTCTAGGTCAAAGTTCAGTGAATCCCGAGGAT, 4.4; in that of TCGAGTAGGTTACGCGGGCATTCAGGGATGAAGA, -0.157. Sequence ACTCGGAGGGCAAAGGTCAGAGCTACGCCAGTGA displayed a PBM binding z-score of 4.32.

In turn, CTATGTAGTTTAAGGGGGTCATTCAGTTTGAAAG came in with a PBM binding z-score of 6.94. In the case of CCGACGGGGGCAGAAAGGTTACCATACCATCCGG it was 4.49; in that of GCTGCTAGGTCAACTGATGGTCAGCTAAAGCTCG, 1.47; in that of CGAACTAGGTCACCAGGACATTGAAGAGGTTGGA, 2.31.

CAAACTAGGTCAAAGGTCAAAGTTGAGCCAACCA: the PBM binding z-score amounted to 6.85.

As for TCGAGTAGGTTACGGGTGCATTCAGGGATGAAGA, the PBM binding z-score stood at 3.53. In the case of CGAACTAGGTCACGAGGACAGTGAAGAGGTTGGA it was 2.75; in that of CGAACTAGGACACCAGGACAGTGAAGAGGTTGGA, -0.285. Take CGAACTATGTCACCAGGACAGTGAAGAGGTTGGA: the PBM binding z-score was found to be 0.173. In the case of CCGAGTAGGTTACGAGGGGGCACTCAGTGCGAAT it was 4.68; in that of TCATATAGGTAATCAGGTGAAAGTCCGTAAGTTA, 1.19; in that of CCGAGTAGGTTACGAGGGAGCATTCAGTGCGAAT, 1.11.

Turning to TCGAGTAGGTTACGGGGGCATACAGGGATGAAGA, the PBM binding z-score worked out at 3.54. For ATGGAAAGGTCGTGAGGTGAGTATACAGAAAGGC, the PBM binding z-score is 4.

For the sequence CCTTACGGGTAACTCCAGGTTATAGCATCGGAGT, the PBM binding z-score was found to be 0.375. In the case of CGAAATAGGTCACCAGGACAGTGAAGAGGTTGGA it was 2.91; in that of CCGAGTAGGTTACGAGGGGGCATTGAGTGCGAAT, 6.16; in that of ATGTGTAGGTTACATCCGGGTCATTCAGGCTATG, 4.22. In the case of CTATGTAGGGTAAGGGGGTCATTCAGTTTGAAAG it was 7.01.

These data come from the supplement of paper PMC6555819.
